Consider 22 molecules from PubChem BioAssay.

In general, inhibition refers to the drop in the measured response relative to a control, in per cent.

Structures are written as SMILES. A number with no mark means an inactive call. How the calls were made is not given here.

The experiment deals with Pantothenate synthetase (Mycobacterium tuberculosis (strain ATCC 25618 / H37Rv)) (UniProt P9WIL5). Put plainly: Coupled enzyme confirmation of inhibitors against recombinant Mtb PanC (AID 375).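 Further: 0% = full reaction with vehicle and 100% = no enzyme background.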 The following applies: coupled enzyme assay; at 10 µM, stronger effect = higher value.
Pantothenate synthetase (Mycobacterium tuberculosis (strain ATCC 25618 / H37Rv)), sequence (P9WIL5 whole entry, looked up): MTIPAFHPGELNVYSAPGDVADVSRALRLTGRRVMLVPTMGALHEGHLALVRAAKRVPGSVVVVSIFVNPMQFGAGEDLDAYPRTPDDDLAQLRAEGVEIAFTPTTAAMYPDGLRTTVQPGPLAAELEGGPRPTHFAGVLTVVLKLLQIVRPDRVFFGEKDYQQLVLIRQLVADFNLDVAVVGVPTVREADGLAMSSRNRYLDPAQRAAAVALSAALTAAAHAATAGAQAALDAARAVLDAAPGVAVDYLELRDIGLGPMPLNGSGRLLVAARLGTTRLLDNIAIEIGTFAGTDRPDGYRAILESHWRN
Turning to `CCCCNC(=O)CSc1nc2ccc(N3CCOCC3)cc2c(=O)n1CCc1ccccc1`, the inhibition is 15%.

Take `Cn1c(C(=O)NCc2cccnc2)cc2sccc21`: the inhibition was 0%.

On to `CC1(C)CC(=O)C(C=NCC2CCNCC2)=C(O)C1`, for which the inhibition was 2%.

Regarding `Cc1noc(/C=C/N(C)C)c1S(=O)(=O)N1CCCC(C(=O)N2CCc3ccccc32)C1` (configuration not stated), the inhibition is 10%.

As to `c1ccc2c(-c3nc(-c4ccncc4)no3)cccc2c1`, the inhibition was 0%.

For `COc1ccc(Cc2nnc(NC(=O)Cc3cccs3)s2)cc1`, the inhibition is 0%.

Turning to `CC(NC(=O)COc1ccc(Br)cc1)C(=O)O` (configuration not stated), the inhibition was 0%.

Turning to `Cc1cc2ncn(C(=O)c3c(-c4ccccc4)noc3C)c2cc1C`, the inhibition was 5%.

Turning to `COc1ccc(S(=O)(=O)Nc2ccc(S(=O)(=O)N3CCCCC3)cc2)cc1OC`, the inhibition was 0%.

On to `Cc1ccccc1CN1CCN(C(=O)c2cccc(F)c2)CC1`, for which the inhibition was 0%.

`O=C(NC1CCCC1)c1ccc(S(=O)(=O)N2CCCC2)cc1`: the inhibition was 0%.

For the molecule `CCOC(=O)C1=C(C)N=C2SC(C)C(=O)N2C1c1cccc(F)c1` (configuration not stated), the inhibition is 0%.

On to `CCC(=O)Oc1ccc(C(CC)C(CC)c2ccc(OC(=O)CC)cc2)cc1` (configuration not stated), for which the inhibition is 0%.

With `COc1ccccc1C(=O)OCn1nnc2ccccc2c1=O`, the inhibition is 0%.

As to `CC1CCc2c(sc3c2C2=NS(=O)(=O)CCN2C=N3)C1` (configuration not stated), the inhibition is 2%.

For the molecule `O=c1oc2ccccc2c2c1ncn2-c1ccccc1`, the inhibition was 0%.

With `O=C(CN(CCc1ccccc1)C(=O)CNS(=O)(=O)c1ccccc1)NCC1CCCO1` (configuration not stated), the inhibition was 0%.

Consider `CCN(CC)S(=O)(=O)c1ccc(F)cc1`, for which the inhibition is 0%.

`CCOC(=O)Cc1csc(NC(=O)CSc2nnc(C(C)C)n2CC)n1`: the inhibition is 0%.

As to `O=C(CCC1COc2ccccc2O1)NCC1COc2ccccc2O1` (configuration not stated), the inhibition is 0%.

As for `CC(NC(=O)c1ccco1)c1ccc2c(c1)OCCO2` (configuration not stated), the inhibition was 0%.

As for `CCCCN(CCCC)CCCNC(=O)CC1Oc2ccc(C)cc2NC1=O` (configuration not stated), the inhibition was 3%.
